Experimental data as given in the supplement of paper PMC12636033.
± gives the standard deviation of the averaged measurements. Over roughly 33,000 sequences, “E-score (rank enrichment, -0.5 to 0.5)” has its median near -0.0075; the highest 2% begin near 0.23. The full list was thinned out, with the highest values kept by preference.

These sequences were tested on WT Max(13-93) synthetic (M65Nle) (assay: PBM 8-mer E-score (E-score (rank enrichment, -0.5 to 0.5)); higher = stronger preferential binding).
Procedure: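 Protein binding microarray (universal PBM chip covering all 10-mers in fixed probe flanks) with chemically synthesized human Max(13-93) bHLH-LZ analogs (not full-length Max) bearing noncanonical residues (hArg, Tha, Aib, Nle at 65) and aromatic Cys staples. Read-out per 8-mer (and its reverse complement): E-score (rank-based enrichment, -0.5 to 0.5) and Z-score of median probe intensity.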

Sequence | PBM 8-mer E-score
GCATAACC | -0.0331 ± 0.022
CAAGACAA | 0.123 ± 0.084
GGGATGAA | -0.0123 ± 0.093
AGCACGTC | -0.118 ± 0.093
TAATGGTA | 0.0384 ± 0.1
AAGCATGC | 0.312 ± 0.066
GTACCAAA | 0.104 ± 0.08
ATGACAAA | 0.261 ± 0.11
GTAATGTA | 0.0754 ± 0.18
GTGTCCGA | -0.00187 ± 0.12
AATATTAT | 0.285 ± 0.026
AATGTGGG | 0.18 ± 0.032
GGACCTCC | -0.149 ± 0.028
GTTCTCGA | 0.0864 ± 0.12
AATAAACC | 0.197 ± 0.028
AACATGGA | 0.106 ± 0.052
GTAGCACA | -0.0865 ± 0.011
ACGCGCGT | 0.246 ± 0.012
ACACGACT | 0.123 ± 0.049
TAATATTA | 0.37 ± 0.026
ATCCTTTC | 0.0595 ± 0.17
AAAACGTC | 0.0934 ± 0.022

Sequence | PBM 8-mer E-score
CACATGAA | 0.1797 ± 0.00019
AGTATAAC | 0.0201 ± 0.0067
GGTGGAAA | 0.0407 ± 0.064
GTTAATTA | 0.13 ± 0.14
AAGTATAC | 0.246 ± 0.014
ACCGCTAG | -0.0126 ± 0.12
TATACACA | 0.0996 ± 0.085
GAGAGCTA | 0.1 ± 0.073
CTAGGTCC | -0.172 ± 0.12
CCATAACG | -0.0417 ± 0.027
GCATCAAA | 0.0826 ± 0.0033
AACGCGTG | 0.222 ± 0.068
AACAATTG | 0.128 ± 0.05
GATGTGGC | -0.117 ± 0.057
TAAGCTTA | 0.152 ± 0.0028
CCATTACA | 0.165 ± 0.0069
AACTTGCA | 0.193 ± 0.046
CGAGCTCC | 0.00928 ± 0.0055
CGATATAA | 0.281 ± 0.046
AAGTTAAG | -0.0928 ± 0.093
ACTCGATC | -0.107 ± 0.06
AAACATGT | 0.315 ± 0.018

Sequence | PBM 8-mer E-score
AAAGATAC | 0.00254 ± 0.17
ACGTGGTC | 0.312 ± 0.022
GAGATCAA | 0.0454 ± 0.094
ATTATATA | 0.125 ± 0.052
ACCATGCG | 0.243 ± 0.0064
AGGGGTCC | -0.221 ± 0.0076
CCGTGTGC | -0.0611 ± 0.063
ATCGGTTG | -0.0382 ± 0.099
TGTGGTAA | 0.0282 ± 0.15
GCGTTCGA | -0.0763 ± 0.0099
TGGACGAA | 0.138 ± 0.011
AAATATTA | 0.219 ± 0.04
ACGGCGGC | -0.238 ± 0.059
TATTATCA | 0.2 ± 0.026
GTCGGAAA | -0.0618 ± 0.062
GATAATAA | 0.137 ± 0.092
ACGAACCG | -0.0438 ± 0.041
ACAACCCT | -0.0273 ± 0.068
CCAGAGTC | -0.155 ± 0.0016
CCATGTGA | 0.308 ± 0.0086
CCGACCGC | -0.0589 ± 0.088
AATATTAA | 0.263 ± 0.014

Sequence | PBM 8-mer E-score
CCCTGGCG | -0.198 ± 0.061
CCCGGTAA | -0.114 ± 0.034
AATATGAA | 0.279 ± 0.013
ATAACTAC | 0.239 ± 0.077
CACAACAC | 0.162 ± 0.014
TATTAGCA | 0.103 ± 0.035
CCGTACCA | -0.129 ± 0.033
CTTTAAAC | 0.143 ± 0.0068
AGACAACT | 0.0555 ± 0.044
ACAATCTG | 0.065 ± 0.027
ACTGTCCT | -0.0581 ± 0.038
CCTACTGC | -0.0303 ± 0.015
TAATTATA | 0.264 ± 0.11
AGCACATG | 0.343 ± 0.004
AACACCGC | -0.0751 ± 0.024
CGGCCAGA | -0.212 ± 0.006
GTGGTTTA | 0.179 ± 0.053
ATACATTC | 0.285 ± 0.006
CGTATTTA | 0.285 ± 0.056
ACGCACGT | 0.314 ± 0.041
